# The whole screen tested about 300,000 compounds, of which about 1,700 (0.57%) were called active. Roughly 2% stayed inconclusive and do not appear here.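 How the source made its calls: active means growth inhibition above about 58% in most replicates (limit read from the data, passing the limit was not always enough); inconclusive means exactly half the replicates above a set limit; inactive means most replicates below a set limit.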 Only a selection was taken, and actives are over-represented in it overall.
# Test: Candida growth reduction under fluconazole – CaCi-2 strain, Alamar Blue fluorescence, primary screen (AID 1979);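 further: all wells also contain fluconazole at 8 µg/ml as a sub-toxic cotreatment; 0% = median of DMSO wells and 100% = median of geldanamycin control wells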
# Settings: C. albicans CaCi-2 (fluconazole-resistant clinical isolate) + fluconazole, 48 h, hits give high values, concentration not given here
row,Structure (SMILES),growth inhibition
1,CCCCC(=O)NNC(=S)NC(=O)C(c1ccccc1)c1ccccc1,107% (active)
2,CCN1C(=O)[C@H]2[C@@H](c3ccc(-c4ccc(OC)cc4)cc3)N[C@@](Cc3ccccc3)(C(=O)OC)[C@H]2C1=O,3.17% (inactive)
3,CCC1(c2ccccc2)NC(=O)N(CC(=O)Nc2ccccc2C(=O)NC2CCCC2)C1=O (centres undefined),2.41% (inactive)
4,CC(=O)c1sc(N)nc1C,-4.24% (inactive)
5,O=C(NNC(=S)NCc1ccco1)C(c1ccccc1)c1ccccc1,15.6% (inactive)
6,COc1ccc(C)cc1Nc1nc(-c2c(C)[nH]c3ccccc23)cs1,0.619% (inactive)
7,CCc1ccc(S(=O)(=O)N/N=C\c2ccc([N+](=O)[O-])o2)cc1,13.3% (inactive)
8,Cc1ccc(C(=O)NCCNC(=O)c2ccccc2)cc1,5.77% (inactive)
9,OC(CNCCc1ccc(Cl)cc1Cl)COc1ccccc1 (centres undefined),7.1% (inactive)
10,Cc1ccc(CC(=O)N(C)CC(=O)N(CC(C)C)c2c(N)n(CC(C)C)c(=O)[nH]c2=O)cc1C,1.58% (inactive)
11,Cc1ccc(Nc2nc(CSc3nnc(-c4ccncc4)n3-c3ccccc3C)cs2)cc1,113% (active)
12,COc1ccc2cc(S(=O)(=O)Nc3ccccn3)ccc2c1,-0.283% (inactive)
13,CC1CN(C(=O)COC(=O)c2cccc(NS(=O)(=O)c3ccccc3)c2)CC(C)O1 (centres undefined),5.4% (inactive)
14,O=[N+]([O-])c1ccc(N/N=C/c2ccccc2)cc1,-28.5% (inactive)
15,O=C(CN(C(=O)c1csnn1)c1cccc(Cl)c1)NC1CCCC1,9.33% (inactive)
16,O=C(Nc1ccccc1F)c1ccc2c(c1)OCO2,-5.7% (inactive)
17,Cc1cc(NC(=O)C(C)SCC(=O)Nc2ccccc2N2CCCCC2)no1 (centres undefined),1.22% (inactive)
18,Cc1ccc(NC(=O)COc2coc(CN3CCc4ccccc4C3)cc2=O)cc1Cl,-1.39% (inactive)
19,CN(C)c1nc(NN)nc(Nc2ccc(F)cc2)n1,3.13% (inactive)
20,O=C(COC(=O)c1ncc(Cl)c(Cl)c1Cl)NC1CCS(=O)(=O)C1 (centres undefined),-0.837% (inactive)
21,C=CCn1c(COc2ccc(F)cc2)nnc1SCC(=O)Nc1cccc(S(N)(=O)=O)c1,94.6% (active)
22,Cc1c(C(=O)NC(C)C2CC3CCC2C3)cccc1[N+](=O)[O-] (centres undefined),-2.33% (inactive)
23,Cc1cc(NC(=O)CCS(=O)(=O)c2ccc(F)cc2)no1,-4.39% (inactive)
24,O=C(COc1ccc2c3c(c(=O)oc2c1)CCC3)NC1CCCCC1,13.6% (inactive)

row,Structure (SMILES),growth inhibition
1,O=C(O)C(c1ccccc1)N1C(=O)/C(=C\c2ccc(-c3cccc(Cl)c3)o2)SC1=S (centres undefined),37.9% (inactive)
2,Oc1c(Cl)cc(Cl)c(Cl)c1Cc1c(O)c(Cl)cc(Cl)c1Cl,110% (active)
3,CCN1C(=O)[C@H]2[C@@H](c3ccc(-c4ccc(F)cc4)cc3)N[C@@](Cc3ccccc3)(C(=O)OC)[C@H]2C1=O,-6.22% (inactive)
4,Oc1ccccc1CN1CCN(C(c2ccccc2)c2ccccc2)CC1,-4.19% (inactive)
5,Nc1nonc1-n1nnc(C(=O)N/N=C/c2cc(Br)ccc2O)c1CSC1=NCCS1,90.5% (active)
6,COc1ccc(N/N=C2/CCCCC2=O)cc1,-21.7% (inactive)
7,COc1ccc(C(=O)NC(=S)NNC(=O)c2c(-c3ccccc3)noc2C)cc1,32.7% (inactive)
8,Cc1nc2ccccc2nc1N/N=C/c1ccc(O)cc1O,10.5% (inactive)
9,CCC(C)N(C(=O)COC(=O)c1nc(Cl)ccc1Cl)C1CCS(=O)(=O)C1 (centres undefined),-0.955% (inactive)
10,CCCn1c(C)cc(/C=C(\C#N)C(=O)OCC(=O)N(C)c2c(N)n(Cc3ccccc3)c(=O)[nH]c2=O)c1C,-1.38% (inactive)
11,CCn1c(/C=C/c2ccc([N+](=O)[O-])o2)nc2ccccc2c1=O,99.4% (active)
12,Oc1c(C(c2ccccn2)N2CCOCC2)ccc2cccnc12 (centres undefined),85.8% (active)
13,OC(COCCC12CC3CC(CC(C3)C1)C2)CN1CCCCC1 (centres undefined),8.32% (inactive)
14,COc1ccc(/C=C(/NC(=O)c2ccc(C)cc2)c2nc3ccccc3[nH]2)cc1OC,23.2% (inactive)
15,O=C(NCCC1CCCCN1S(=O)(=O)c1cccs1)C(=O)Nc1ccc(F)cc1F (centres undefined),7.39% (inactive)
16,O=C(Nc1ccc(OC(F)(F)F)cc1)c1ccc2c(c1)no[n+]2[O-],-3.65% (inactive)
17,Cc1cccc(N(Cc2ccccc2)C(=O)c2cc(S(=O)(=O)N3CCOCC3)ccc2F)c1,-1.4% (inactive)
18,Nc1cc(N)nc(SCc2cccc(F)c2)n1,93.5% (active)
19,COc1ccccc1OCc1ccc(C(=O)NC(C)c2ccccc2)o1 (centres undefined),-11.7% (inactive)
20,Cc1cc(Cl)ccc1NNC(=O)c1snnc1C,85.6% (active)
21,O=C(Nc1cccc2c1CCCC2)c1ccc(F)cc1,-3.5% (inactive)
22,CC(C)C(=O)N1CC(=O)Nc2ccc(F)cc2C1c1ccc(F)cc1 (centres undefined),-3.91% (inactive)
23,Cc1ccccc1-n1c(SCC(=O)NCc2cccs2)nnc1-c1ccncc1,8.03% (inactive)
24,COc1ccc(C(=O)C2CCCN(Cc3ccc4nonc4c3)C2)c(C)c1 (centres undefined),3.47% (inactive)

row,Structure (SMILES),growth inhibition
1,Cc1ccc(S(=O)(=O)N2CCN(C(=O)Cc3sc(C)nc3-c3ccc(F)cc3)CC2)c(C)c1,-1.25% (inactive)
2,O=C(NCC(=O)N(CC1CCCO1)C(C(=O)NC1CCCCC1)c1ccccc1)c1ccco1 (centres undefined),103% (active)
3,Cc1nc(-c2ccc(Cl)cc2)sc1C1(C)CC(c2ccc(Br)cc2)=NO1 (centres undefined),1.65% (inactive)
4,CC1COc2ccccc2N1C(=O)c1ccc(F)cc1 (centres undefined),-3.04% (inactive)
5,CCOC(=O)N1CCN(C(c2cccnc2)c2ccc3cccnc3c2O)CC1 (centres undefined),-9.67% (inactive)
6,O=C(N/N=C/c1cc([N+](=O)[O-])ccc1O)/C(=C\c1cccs1)NC(=O)c1ccccc1,116% (active)
7,Cc1nc2sc3c(c2c(=O)n1NC(=O)CCl)CCCC3,9.31% (inactive)
8,Cc1cccc(COc2ccccc2/C=N/Nc2ccc([N+](=O)[O-])cc2)c1,91.8% (active)
9,Clc1ccc(Nc2ccc3ccccc3n2)cc1,-23.2% (inactive)
10,COC(=O)c1cc(-c2cccs2)nc2ccccc12,-7.15% (inactive)
11,Cc1nn(-c2ccccc2)c(C)c1NC(=O)COC(=O)c1cc(Cl)ccc1O,-3.39% (inactive)
12,O=C(CCCO)N/N=C/c1cc(Br)ccc1O,-31.2% (inactive)
13,CC(=O)N(CC(O)CO)c1c(I)c(C(=O)NCC(O)CO)c(I)c(C(=O)NCC(O)CO)c1I (centres undefined),-2.27% (inactive)
14,CC1CCCCN1S(=O)(=O)c1ccc(C(=O)Nc2nnc(-c3cccs3)o2)cc1 (centres undefined),95.4% (active)
15,O=S(=O)(/N=C(/Nc1ccccc1)c1ccccc1)c1cccs1,-39.8% (inactive)
16,Cc1ccc(S(=O)(=O)NC(C)C(=O)NCc2ccc(Cl)cc2)cc1 (centres undefined),-3.28% (inactive)
17,O=C(O)CN1CCN(C(c2ccccc2)c2ccccc2)CC1,-6.25% (inactive)
18,C[C@@H]1O[C@@H](OC[C@H]2O[C@@H](Oc3c(-c4ccc(O)cc4)oc4cc(O)cc(O)c4c3=O)[C@H](O)[C@@H](O)[C@@H]2O)[C@H](O)[C@H](O)[C@H]1O,1.9% (inactive)
19,COc1ccc(OC)c(NC(=O)CSc2nc(-c3ccccc3)cc(=O)[nH]2)c1,55% (inactive)
20,Cc1ccc(CCN2CC(C(=O)NCCc3ccccc3)CC2=O)cc1 (centres undefined),-6.78% (inactive)
21,Cc1c(CCOC(=O)c2cc([N+](=O)[O-])ccc2Cl)sc[n+]1CCCCS(=O)(=O)[O-],-13.2% (inactive)
22,O=C1c2ccccc2C(=O)c2c1cccc2N1CCN(C/C=C/c2ccccc2)CC1,8.05% (inactive)
23,O=C1CCCCC1Sc1ccc(Cl)cc1[N+](=O)[O-] (centres undefined),-3.28% (inactive)
24,NC(=O)C1CCN(C(=O)COc2ccc3c4c(c(=O)oc3c2)CCC4)CC1,-1.66% (inactive)

row,Structure (SMILES),growth inhibition
1,O=C(COC(=O)c1cccs1)Nc1ccccc1Cl,7.55% (inactive)
2,COc1ccccc1C(=O)COC(=O)CSCC(=O)Nc1cc(C)on1,0.143% (inactive)
3,Cc1cccc(C2c3[nH]c4ccccc4c3CCN2C(=O)c2cc(-c3cccn3C)n[nH]2)n1 (centres undefined),79.7% (active)
4,COc1cc(/C=C(\C#N)c2nc3c(s2)CC(C)CC3)ccc1O (centres undefined),43.5% (inactive)
5,COc1cc(OC)cc(-c2nnc(SCC(=O)Nc3ccc(C(=O)O)cc3)s2)c1,-1.63% (inactive)
6,Cc1c(Cl)c([N+](=O)[O-])nn1CCCC(=O)Nc1cc(Cl)ccc1Cl,0.816% (inactive)
7,Cc1cccc(N(C(=O)Cn2nnc(-c3ccc(C)o3)n2)C(C(=O)NC2CCCC2)c2ccncc2)c1 (centres undefined),9.19% (inactive)
8,Oc1c(CN2CCN(c3ccc(F)cc3)CC2)cc(Cl)c2cccnc12,112% (active)
9,OC(CNCC1CCCO1)Cn1c2ccc(Br)cc2c2cc(Br)ccc21 (centres undefined),101% (active)
10,CCOc1ccc(-n2c(O)c(/C=N/c3ccnn3Cc3ccncc3)c3ccccc3c2=O)cc1,15.4% (inactive)
11,CSCc1nnc(NC(=O)c2ccc(S(=O)(=O)N3CCCCC3C)cc2)o1 (centres undefined),8.82% (inactive)
12,Cc1ccc(C(=O)Nc2c(C#N)c(C)c(C)n2Cc2ccccc2)cc1,-7.7% (inactive)
13,N#Cc1cccc(OC(=O)c2ccc3c(=O)n4c(nc3c2)CCC4)c1,6.7% (inactive)
14,CC1CCCN(S(=O)(=O)c2ccc(C(=O)Nc3nnc(-c4ccncc4)o3)cc2)C1 (centres undefined),18.1% (inactive)
15,N[C@@H](Cc1ccccc1)C(=O)N1CCC(C(=O)NCC(=O)Nc2ccc(F)cc2)CC1,-10.4% (inactive)
16,COc1cccc(C(=O)NNC(=O)/C=C/c2ccccc2)c1,-14.4% (inactive)
17,Cc1ccc(NC(=O)CN(C)C(=O)Cn2nnc(-c3ccccc3)n2)cc1,-6.13% (inactive)
18,Cc1ccc(/C=N/NC(=O)C2=NNC(c3ccccc3)(c3ccccc3)C2)c(O)c1,102% (active)
19,COc1cc(/C=C(\C#N)c2nc3ccccc3[nH]2)ccc1O,76.5% (active)
20,S=c1[nH]nc(-c2cccs2)n1/N=C/c1cccs1,78.7% (active)
21,CC1=NNC(=O)C1Cc1c(Cl)cccc1Cl (centres undefined),-0.631% (inactive)
22,Cc1cccnc1NC(=O)c1cccc(S(=O)(=O)N2CCN(c3ccc(F)cc3)CC2)c1,-15.4% (inactive)
